The source of these data is the supplement of paper PMC7156485.

What all share (settings): concentration: 10 µM; 24 h
Assay [1] relates to HCC1569. The assay is described as follows: cell number relative to DMSO (% of DMSO); higher = more cells (less growth inhibition / toxicity). The gist of the method:
(§1)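 Using 384-well plates with 800 cells per well in RPMI plus 10% FBS, HCC1569 and TDF cells were exposed to compounds at 10 µM, in triplicate, for 24 h at 37 °C. Imaging of six fields per well at ×10 followed H1.0 and DAPI staining. The reported quantity, H1.0 nuclear intensity or cell number, is a median of replicates given as percent of the plate control, and HCC1569 values were smoothed for positional effects.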

The subject of assay [2] is TDF. The assay is described as above. The gist of the method: as §1
For assay [3], the system named is TDF. In words: H1.0 immunofluorescence intensity relative to DMSO (% of DMSO); higher = stronger H1.0 induction, active = 120 or more. The gist of the method: as §1
In assay [4] the test system is HCC1569. In words: H1.0 immunofluorescence intensity relative to DMSO (% of DMSO); higher = stronger H1.0 induction, active = 140 or more. The gist of the method:
as §1
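Throughout, for H1.0 immunofluorescence intensity relative to DMSO: TDF is a line of transformed human dermal fibroblasts of mesenchymal origin.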
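Throughout, for cell number relative to DMSO: TDF denotes transformed human dermal fibroblasts of mesenchymal origin.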

Regarding `CCCCOc1cc(CC2CNC(=O)N2)ccc1OC` (stereo unspecified), the values for the cell number in assay [1] and in assay [2] were 101 and 110, respectively. In addition, the H1.0 immunofluorescence intensity in assay [3] is 85.3 (inactive); in assay [4], 86.2 (inactive).
On the same counts, the results for `Nc1ncn(C2OC(CO)C(O)C2O)c(=O)n1` (stereo unspecified) [5-azacytidine] are 65.7, 78, 101 (inactive) and 150 (active).
On the same counts, the results for `COc1cc(-c2oc3cc(O)cc(O)c3c(=O)c2O)ccc1O` [Isorhamnetine] are 97.1, 97.1, 97.1 (inactive) and 116 (inactive).
On the same counts, the results for `O=c1c(O)c(-c2cc(O)c(O)c(O)c2)oc2cc(O)ccc12` [Robinetine] are 99, 105, 98.3 (inactive) and 90.7 (inactive).
On to `Clc1ccc(C(c2ccccc2Cl)C(Cl)Cl)cc1` (stereo unspecified) [1-(2-Chlorophenyl)-1-(4-chlorophenyl)-2,2-dichloroethane], for which the cell number in assay [1] worked out at 96.1; in assay [2], 106. Moreover, the values for the H1.0 immunofluorescence intensity in assay [3] and in assay [4] were 98.3 (inactive) and 92.9 (inactive), respectively.
On the same counts, the results for `CS(=O)c1ccc(-c2nc(-c3ccc(F)cc3)c(-c3ccncc3)[nH]2)cc1.Cl` (stereo unspecified) are 88.9, 99.5, 94.5 (inactive) and 117 (inactive).
For `NC(=S)NN=Cc1ncccc1N` [3-amino-2-pyridinecarbaldehyde thiosemicarbazone] the same measures were 77.2, 41.7, 113 (inactive) and 99.1 (inactive).
On the same counts, the results for `Cc1ccc(Cl)c(Nc2ccccc2C(=O)[O-])c1Cl.[Na+]` [Meclofenamic acid sodium] are 106, 106, 90.8 (inactive) and 101 (inactive).
In the case of `CCCN(CCC)CC1CCCCN1CCNC(=O)N1c2ccccc2C(=O)Nc2cccnc21` (stereo unspecified), the cell number in assay [1] was found to be 98.5; in assay [2] it was 112. In addition, the H1.0 immunofluorescence intensity in assay [3] was 87.8 (inactive); in assay [4] it was 100 (inactive).
